An excerpt weighted towards active compounds, which were near 1.6% of everything screened.
KCNQ2 inh: blocks the rat KCNQ2 potassium channel; CHO-K1 KCNQ2, FluxOR thallium flux, 20 min; stronger effect = lower value; B-score at 10 µM; hit rate 1.1% among 310,000;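 active = fluorescence ratio B-score at most minus 3 library SDs, with starting brightness B-score within 2 library SDs, cut at about -5.5 in these data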
Target sequence (O88943 whole entry, looked up): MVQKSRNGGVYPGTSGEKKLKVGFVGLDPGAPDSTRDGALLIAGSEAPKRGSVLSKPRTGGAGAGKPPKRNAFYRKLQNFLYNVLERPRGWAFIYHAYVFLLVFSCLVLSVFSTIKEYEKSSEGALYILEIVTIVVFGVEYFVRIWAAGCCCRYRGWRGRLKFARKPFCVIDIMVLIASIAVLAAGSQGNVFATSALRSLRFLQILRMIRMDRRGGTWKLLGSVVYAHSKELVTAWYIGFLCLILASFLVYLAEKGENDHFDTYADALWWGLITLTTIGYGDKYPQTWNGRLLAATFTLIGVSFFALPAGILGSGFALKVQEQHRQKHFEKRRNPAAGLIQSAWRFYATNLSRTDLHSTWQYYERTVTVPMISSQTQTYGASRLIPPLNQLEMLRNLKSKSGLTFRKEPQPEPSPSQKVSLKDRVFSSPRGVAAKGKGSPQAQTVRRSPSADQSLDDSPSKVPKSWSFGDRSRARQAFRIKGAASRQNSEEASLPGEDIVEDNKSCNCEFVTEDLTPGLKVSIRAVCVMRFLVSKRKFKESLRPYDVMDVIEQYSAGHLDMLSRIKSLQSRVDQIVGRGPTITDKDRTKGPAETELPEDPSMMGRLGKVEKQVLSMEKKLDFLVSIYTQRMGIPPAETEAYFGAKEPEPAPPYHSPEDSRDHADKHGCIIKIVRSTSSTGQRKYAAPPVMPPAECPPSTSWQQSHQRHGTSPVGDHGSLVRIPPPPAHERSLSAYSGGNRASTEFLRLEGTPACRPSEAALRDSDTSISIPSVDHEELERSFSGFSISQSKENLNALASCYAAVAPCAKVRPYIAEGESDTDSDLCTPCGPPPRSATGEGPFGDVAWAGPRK
KCNQ2 enhance: KCNQ2 (rat) channel potentiation. CHO-K1 KCNQ2, FluxOR thallium flux fluorescence; stronger effect = higher value. AID 2239. hit rate 0.54% among 310,000. O88943. B-score at 10 µM;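 active = fluorescence ratio B-score at least 3 SD of library B-scores, with initial fluorescence B-score within 3 of them, cut at about 5.3 in these data; same plate scores as AID 2156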;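 also: B-score of peak minus minimum over baseline fluorescence ratio after K+ and Tl+ stimulus; positive B-score means potentiation of KCNQ2 with more thallium influx and brighter signal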
Starred values were filed as active, the others as inactive; i = inactive; . = no result given.

SMILES	KCNQ2 inh	KCNQ2 enhance
O=C(CC1C(=O)N(c2ccccc2)C(=S)N1c1ccccc1)c1ccccc1 (configuration not stated)	i	.
CC1=NN(c2ccccc2)C(=O)/C1=C\c1cc(C)n(C)c1C	i	0.21
Cc1onc(-c2ccccc2)c1C(=O)NC(=S)Nc1sc2c(c1C#N)CCC(C)C2 (configuration not stated)	i	10*
CN(c1ccc(OCC(=O)NCCc2ccccc2)cc1)S(=O)(=O)c1ccc(Cl)cc1	i	.
O=S(=O)(c1ccc(Cl)cc1)N1CCCC1c1nc(-c2cccc(Cl)c2)no1 (configuration not stated)	-5.9*	-5.9
CN(c1ccc(C(=O)NCc2cccnc2)cc1)S(=O)(=O)c1ccc(Cl)cc1	i	.
CC(=O)c1cccc(NS(=O)(=O)c2ccc(-c3cnc(C4CC4)o3)cc2)c1	i	.
COc1ccc(OCCNC(=S)Nc2cccc3ccccc23)cc1	-6.2*	-6.2
Cc1cccc(-c2nc(C)cc(=O)[nH]2)c1	i	.
Cc1cc(C)n(-c2nc3c(c(=O)[nH]c(=O)n3C)n2Cc2ccc(F)cc2)n1	i	0.36
Cc1cccc(-n2c(C)cc(/C=N/NC(=O)c3ccc(CN4CCOCC4)cc3)c2C)c1	i	1.5
O=C(Nc1ccc(N2CCOCC2)cc1)c1cccnc1	i	1
CCOC(=O)N1CCN(C(=O)c2cnn3c(C(F)F)cc(-c4ccc(C)cc4)nc23)CC1	i	3
CCN(CC)C(=O)c1cc2c(=O)oc3ccccc3c2s1	-6.9*	-6.9
CCc1ccc(CNCc2ccc(OCC(O)CN(C)Cc3ccccc3)cc2)nc1 (configuration not stated)	i	0.11
Cc1cccc(/C=N/NC(=O)c2ccccc2OCc2cccc(Br)c2)n1	i	.
CC(C)(NO)/C(=N/O)c1cccs1	i	.
Cc1cc(=O)[nH]c(N/N=C/c2cccc(Br)c2)n1	i	0.59
CC12CCC(C(=O)Nc3ccccc3N3CCOCC3)(CC1=O)C2(C)C (configuration not stated)	i	0.35
CCC/C=C(\CCC)C(NC(=O)c1ccc(C(=O)OC)cc1)c1ccc(C(=O)OC)cc1 (configuration not stated)	-7.2*	-7.2
COc1nc(OC)nc(N2CCC(C(=O)Nc3cccc4ccccc34)CC2)n1	i	.
CSCCC(NC(=O)c1ccccc1Br)C(=O)NCc1ccc(F)cc1 (configuration not stated)	i	0.1
Cc1cc(Br)c(NC(=O)CN(C)CCOc2ccccc2)c(Br)c1	i	.
O=C(Nc1ncn[nH]1)c1ccc(Cl)c(S(=O)(=O)N2CCCCCC2)c1	i	.
N#C[C@H]1[C@H](c2ccccc2)[C@](C#N)(C(=O)c2ccccc2)[C@@H]2C=Cc3ccccc3N21	-8.6*	-8.6
SMILES	KCNQ2 inh	KCNQ2 enhance
C=C(C)C(=O)N1CC2(CC(c3cccc(NC(=O)c4ccccc4)c3)=NO2)C[C@@H]1C(N)=O (some centres not stated)	i	.
C(=N\N(c1ccccc1)c1ccccc1)/c1ccccn1	-6.2*	-6.2
Cc1ccc(C)c(N2CCN(C(=O)CCCOc3cc(=O)n(C)c4ccccc34)CC2)c1	-6.4*	-6.4
COc1cc(NC(=O)CN2CCN(c3ccccn3)CC2)cc(OC)c1OC	i	.
CCCn1c(SCC(=O)NCC)nc2sc3c(c2c1=O)CCC3	i	.
O=C(O)C(Cc1c[nH]c2ccccc12)NS(=O)(=O)c1ccc(Cl)cc1 (configuration not stated)	-7.3*	-7.3
CCOC(=O)c1cc2c(c(CSc3nc4ccccc4c(=O)n3Cc3ccco3)c1)OCOC2	-5.6*	-5.6
CCN(Cc1ccccc1)S(=O)(=O)c1cc(C(=O)NC2CCCCCC2)ccc1OC	-6.8*	-6.8
CC(OC(=O)c1ccccc1)C(=O)NCCC1=CCCCC1 (configuration not stated)	i	1.2
COc1ccc(NC(=O)N(C2CCCCC2)C(C)c2ccco2)c(OC)c1 (configuration not stated)	-8.2*	-8.2
COc1ccc(OC)c(/C=N/NC(=O)c2ccc(=O)[nH]n2)c1	i	1.1
Cc1ccc(NCc2nnc(SCC(=O)N3CCc4ccccc43)n2C)cc1	i	.
O=C(CSc1nc2[nH]ncc2c(=O)[nH]1)Nc1cccc(Cl)c1	i	.
COc1ccc(Cl)cc1NC(=O)CCc1nnc2ccc(N3CCC4(CC3)OCCO4)nn12	i	.
CCN1CCN(C(=S)Nc2ccccc2Cl)CC1	i	0.26
O=C(c1cc(-c2ccc(Cl)s2)nc2ccccc12)N1CCCC1	i	0.14
O=C(Nc1ccccc1Cl)N1C2CCC1CC(O)(c1cccnc1)C2 (configuration not stated)	i	0.78
c1csc(-c2noc(COc3ccc4c(c3)CCCC4)n2)c1	-6*	-6
O=C(Nc1ccc(F)cc1)C1CC2CCC1C2 (configuration not stated)	i	1.4
COc1ccc(-c2cnc(SCC(=O)Nc3cc(C)on3)n2Cc2ccco2)cc1	i	.
CC1CCC2(CC1)NC(=O)N(CC(=O)Nc1ccc(N3CCOCC3)cc1)C2=O (configuration not stated)	i	1.4
COc1ccccc1OCC(=O)NCCSCc1cccc(Cl)c1	-6.4*	-6.4
COc1cc(C(=O)NC(=S)N(CCc2ccccc2)CCc2ccccc2)cc(OC)c1OC	i	18*
CC(C)c1nnc(NC(=O)c2cccc(NC(=O)C(F)(F)F)c2)s1	-5.9*	-5.9
COC(=O)c1cn(NC(=O)Cc2cccc(C(F)(F)F)c2)c(=O)c2ccccc12	i	3.5
SMILES	KCNQ2 inh	KCNQ2 enhance
O=C(CC1C(=O)N(c2ccccc2)C(=S)N1c1ccccc1)c1ccc(Br)cc1 (configuration not stated)	-6.4*	-6.4
CCN(c1ccccc1)S(=O)(=O)c1ccc(OC)c(NS(=O)(=O)c2cccs2)c1	i	2.3
O=S(=O)(N/N=C/c1ccc(Cl)cc1)c1ccc(Cc2ncc(C(F)(F)F)cc2Cl)s1	-6.2*	-6.2
Cc1ccc(N(CC(=O)Nc2ccccc2-c2ccccc2)S(=O)(=O)c2ccccc2)cc1	-6.2*	-6.2
Cc1cc(NC(=O)CSc2nnc(-c3cccnc3)n2C2CCCCC2C)no1 (configuration not stated)	i	.
O=C(NCc1ccncc1)C(=O)NCC(c1ccccc1)c1ccccc1	i	.
c1ccc(CN2c3ccccc3-c3nc4ccccc4n3C2c2ccccn2)cc1 (configuration not stated)	i	.
Cc1cc(C)c2sc(N(CCCN(C)C)C(=O)c3ccc(S(=O)(=O)N4CCCc5ccccc54)cc3)nc2c1	-7.7*	-7.7
O=C(NCc1ccccc1F)c1ccc2c(c1)OCO2	i	.
CCOC(=O)c1ccc(N2C(=O)CC(Nc3ccc(CCO)cc3)C2=O)cc1 (configuration not stated)	i	.
CSc1cccc(NC(=S)N(Cc2ccc(C)cc2)Cc2ccccn2)c1	i	.
COc1ccc(Cn2nnnc2C(c2cc3cc(C)ccc3[nH]c2=O)N2CCN(C)CC2)cc1 (configuration not stated)	i	.
COc1cc(NC(=S)Nc2ccc(Br)cc2Cl)c(OC)cc1Cl	i	0.15
O=c1c2ccccc2nc(SCc2cc([N+](=O)[O-])cc3c2OCOC3)n1-c1ccccc1	-6.1*	-6.1
CSc1ccccc1C(=O)N(C)C(c1ccccc1)c1ccccc1	-5.7*	-5.7
CCOC(=O)c1nn(C23CC4CC(CC(C4)C2)C3)c2c1C(=O)N(c1ccc(C)cc1)C2=O	-6.8*	-6.8
C#CCN(CC=C)C(=O)C1CCC(=O)N(CCCc2ccccc2)C1 (configuration not stated)	i	.
COc1ccc(C(=O)NNC(=O)Cc2ccc([N+](=O)[O-])cc2)cc1	i	0.47
O=C(O)C1CC=CCC1C(=O)Nc1ccc(F)c(F)c1 (configuration not stated)	i	.
CCOC(=O)C(NC(=O)c1ccccc1Cl)(Nc1ccc(C)c(C)c1)C(F)(F)F (configuration not stated)	i	.
CC1Oc2cc3oc4c(O)c5c(cc4c(=O)c3c(O)c2C1(C)C)C=CC(C)(C)O5 (configuration not stated)	i	.
CC(=O)/C(=N\Nc1ccccc1)Sc1cccc2cccnc12	i	.

Screens deposited in PubChem by Johns Hopkins Ion Channel Center.
